Source: PubChem BioAssay (several laboratories)
This is a sample that favours compounds with a hit; in the whole collection about 1.4% have one here.
PfHsp40 yeast: compounds rescuing yeast from Plasmodium falciparum HSP40 toxicity | actives 0.68% (n = 340,000) | S. cerevisiae expressing PfHsp40, growth rescue, ATP luminescence | AID 504582 | growth rescue, % at 12.5 µM; in the data active means growth rescue above about 28%, passing the limit was not always enough; inconclusive means no clear call, values can overlap the other calls;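 further: yeast W303a lacking pdr1 and pdr3 grown in galactose medium; growth measured after three days at 30 °C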
PrP UTR inh: inhibition of PrP 5' UTR reporter expression; cell-based PrP 5' UTR mRNA reporter, plate reader; inhibition, % (no concentration beside the values); actives 0.35% (n = 340,000); AID 488862; in the data active means inhibition above about 52%; further: 0 = median of the neutral control wells
Sa RN4220 lethal: S. aureus RN4220 growth inhibition; OD600, 16 h; inhibition, % (no concentration beside the values); actives 0.33% (n = 330,000); in the data active means inhibition above about 85%;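 further: plate controls were untreated cells for no effect and reference antibiotic for full effect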
BJeLR viability: kills HRASV12-expressing BJeLR cells; BJeLR (HRASV12) viability, CellTiter-Glo ATP luminescence, 48 h; inhibition, % (test concentration not listed); actives 0.17% (n = 300,000); AID 1554; in the data active means inhibition above about 50%; inconclusive means no clear call, values can overlap the other calls
ugtP null kill: kills S. aureus RN4220 lacking UgtP; growth inhibition, % (test concentration not listed); actives 0.54% (n = 330,000); S. aureus RN4220 ugtP deletion, OD600 growth, 16 h; AID 1259309; in the data active means growth inhibition above about 68%;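 further: plate controls were untreated wells for no effect and antibiotic for full effect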
Y pestis TopoI: blocks Yersinia pestis topoisomerase I activity | Y. pestis Topo-I cleavage product accumulation, plate reader | activity, % at 10 µM | actives 0.064% (n = 360,000); in the data active means activity above about 50%, passing the limit was not always enough; inconclusive means no clear call, values can overlap the other calls
PrP UTR cherry: prion 5' UTR mRNA inhibition, cherry-pick retest; shares compounds with PrP UTR inh; cell-based prion protein 5' UTR reporter, plate reader; inhibition, % at 2.5 µM; actives 48% (n = 1,100); AID 504592; in the data active means inhibition above about 54%; inconclusive means no clear call, values can overlap the other calls
* hit, by the source's call; ? = inconclusive; . = not tested or not shown.

SMILES | PfHsp40 yeast | PrP UTR inh | Sa RN4220 lethal | BJeLR viability | ugtP null kill | Y pestis TopoI | PrP UTR cherry
C#CCOCCOCCOCCNc1nc(N2CCN(C(=O)Cn3cc(CCCN=C(N)N)nn3)CC2)nc(N2CCN(C(=O)C(C(C)C)n3cc(CCO)nn3)CC2)n1 (stereo not drawn) | . | . | 1 | . | -6 | . | .
COCCn1c(C(=O)N2CCCC2)cc2c1CC1CN(C(=O)c3ccccc3)[C@@](Cc3ccc(F)cc3)(C(=O)OC)C21 (stereo partly drawn) | . | . | 4 | . | 6 | . | .
CN(C)c1ccc(-c2ccc([C@H]3[C@@H]4C=CCC[C@@]4(C)C(=O)N3Cc3ccccc3)c(F)c2)cc1 | 0 | -8 | . | 2 | . | -9 | .
CC1CN(C(C)CO)C(=O)c2cccc(NC(=O)Nc3ccc(F)cc3)c2OC1CN(C)Cc1ccccc1 (stereo not drawn) | . | . | 1 | . | 3 | . | .
Cc1ccc(OCC(=O)NCCC2=CCCCC2)cc1 | 0 | -17 | 7 | -9 | 1 | -6 | .
CN(C)c1ccc2c(c1)OC(N)=C(C#N)C2c1cccc(F)c1 (stereo not drawn) | 0 | 66* | -3 | 10 | -6 | 4 | 90*
CCCCCCCCCC(=O)NC(CN1CCOCC1)C(O)c1ccccc1 (stereo not drawn) | . | . | 9 | . | -1 | . | .
CC(C)(C)c1ccc(C(=O)NNC(=O)c2ccc(Cl)cc2)cc1 | 1 | -3 | 3 | 2 | -1 | -4 | .
COc1ccc(/C=C/c2ccc3c(Br)ccc(O)c3n2)cc1 | 0 | -31 | 49 | -14 | 47 | -1 | .
O=C(NCCc1ccccc1)c1cc(-c2ccccc2)c(N2CCOCC2)s1 | -1 | -11 | 4 | -6 | 7 | 8 | .
O=[N+]([O-])c1cc(Cl)cc(C=NNC(=S)Nc2cc(S(=O)(=O)N3CCOCC3)ccc2Cl)c1O | . | . | 18 | . | -12 | . | .
COC(=O)C12OCC34C(CC5C(C)=C(O)C(=O)CC5(C)C3C(O)C1O)OC(=O)C(OC(=O)/C=C(\C)C(C)C)C24 (stereo not drawn) | 3 | 93* | . | . | . | -12 | 92*
CCC(=O)N1CC2(CC(c3cccc(NC(=O)COc4ccc(Cl)cc4)c3)=NO2)CC1C(N)=O (stereo not drawn) | . | . | 4 | . | -1 | . | .
Cc1cc(NC(=O)CSc2nnc(-c3ccco3)n2C)no1 | -1 | 88* | 1 | . | -2 | 3 | 7
Nc1ncnc2c1ccn2[C@@H]1O[C@H](CO)[C@@H](O)[C@H]1O | 1 | 81* | 3 | 111* | 12 | 5 | 88*
CCCn1c(=O)c(C(=O)NCCc2ccccc2)c(O)c2ccccc21 | -1 | -15 | 2 | 10 | 1 | -2 | .
NC(=S)c1cn(C2OC(CO)C(O)C2O)c2ncnc(N)c12 (stereo not drawn) | 0 | 61* | 4 | 62* | -8 | 0 | 83*
O=C(CN1C(=O)c2ccccc2S1(=O)=O)c1ccc(F)cc1 | 0 | 62* | 2 | -12 | -1 | -8 | 49
Cc1ccccc1C(=O)OC1C(Cc2ccccc2)NS(=O)(=O)C2CC3C=C[C@]12O3 (stereo partly drawn) | . | . | 10 | . | 14 | . | .
Oc1ccc(/C=C/c2ccc3ccccc3n2)cc1 | -4 | 57* | -5 | 30 | -5 | -2 | ?
CN=c1scc(-c2cccs2)n1/N=C/c1ccccc1O | -2 | 94* | . | 21 | . | 10 | 90*
Cc1nc(C)n(C(C)CNC(=O)c2ccco2)n1 (stereo not drawn) | 0 | 61* | 3 | 3 | 3 | 4 | 4
COC(=O)c1ccc2c(c1)c(-c1ccccc1)c(-c1ccccc1)n2C | -1 | 85* | -14 | . | -1 | 7 | -27
CCc1noc(C)c1C(=O)N(C)CC(=O)Nc1cccc(OC)c1 | 0 | 89* | 4 | . | 6 | 2 | -2
CC(C)CC1CN=C(Nc2ccccc2)N1CCCCc1ccccc1 (stereo not drawn) | . | . | 2 | . | -1 | . | .
CSc1ccc(COC(=O)c2cc([N+](=O)[O-])ccc2N2CCOCC2)cc1 | -1 | 72* | 6 | 56* | -3 | 16 | 89*
COc1ccc(-c2ccnc3cc(C(=O)O)nn23)cc1 | 1 | 84* | 0 | 0 | 2 | 2 | -9
